Screening data: PubChem BioAssay, The Scripps Research Institute Molecular Screening Center
pPAFAH inh: inhibitors of human plasma PAF acetylhydrolase (pPAFAH) | recombinant pPAFAH, FP-rhodamine probe fluorescence polarization | inhibition, % at 3.39 µM | hit rate 1.5% among 330,000 | AID 463082;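 active means inhibition above the mean inhibition across the screen plus 3 SD, cut at about 25% in these data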;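 further: inhibitors block binding of the rhodamine activity-based probe so polarization drops; 0% = enzyme with DMSO and 100% = wells lacking pPAFAH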
E coli Lon inh: inhibitors of E. coli Lon protease. P0A9M0. purified E. coli Lon protease, fluorescence polarization. inhibition, % at 7.94 µM. hit rate 0.42% among 360,000. AID 602123; in the data active means inhibition above about 13%, passing the limit was not always enough;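 further: 0% = enzyme with probe and DMSO and 100% = no enzyme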
PAFAH2 FP inh: inhibitors of human PAFAH2 | Q99487 | recombinant PAFAH2, FP-rhodamine activity probe, fluorescence polarization | inhibition, % at 3.39 µM | hit rate 0.99% among 340,000;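 active means inhibition above the mean over all tested compounds plus 3 SD, cut at about 30% in these data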;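 further: inhibitors block probe labeling of enzyme so polarization drops; 0% = enzyme with DMSO and 100% = wells lacking PAFAH2 protein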
PAFAH1B3 FP inh: PAFAH1B3 (human) inhibition | recombinant PAFAH1B3, FP-rhodamine probe, fluorescence polarization | hit rate 0.28% among 340,000 | AID 492972 | Q15102 | inhibition, % at 3.39 µM;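 active means inhibition above the screen-wide average of all tested compounds plus 3 SD, cut at about 25% in these data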;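 further: 0% = enzyme with DMSO only and 100% = wells lacking PAFAH1B3 protein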
Target sequence (Q15102 whole entry, looked up): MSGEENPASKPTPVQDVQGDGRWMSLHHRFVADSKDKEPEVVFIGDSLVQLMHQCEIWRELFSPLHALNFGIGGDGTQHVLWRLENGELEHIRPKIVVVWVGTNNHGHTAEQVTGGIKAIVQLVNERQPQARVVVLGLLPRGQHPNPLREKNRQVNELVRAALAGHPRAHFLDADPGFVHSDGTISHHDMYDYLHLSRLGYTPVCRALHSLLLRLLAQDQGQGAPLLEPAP
Rin1-Abl PPI inh: blocks binding of human Rin1 to Abl; P00519+Q13671; TR-FRET Rin1/Abl binding, biochemical; inhibition, % at 7.35 µM; hit rate 0.4% among 360,000; in the data active means inhibition above about 5%, passing the limit was not always enough
PAFAH1B2 FP inh: blocks human PAF acetylhydrolase 1b catalytic subunit 2; hit rate 1.2% among 340,000; recombinant PAFAH1B2, FP-rhodamine activity probe, fluorescence polarization; inhibition, % at 3.39 µM; P68402;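 active means inhibition above the mean of all tested compounds plus 3 SD, cut at about 24% in these data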;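 further: 0% = enzyme with DMSO and 100% = wells lacking PAFAH1B2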
Target sequence (P68402 whole entry, looked up): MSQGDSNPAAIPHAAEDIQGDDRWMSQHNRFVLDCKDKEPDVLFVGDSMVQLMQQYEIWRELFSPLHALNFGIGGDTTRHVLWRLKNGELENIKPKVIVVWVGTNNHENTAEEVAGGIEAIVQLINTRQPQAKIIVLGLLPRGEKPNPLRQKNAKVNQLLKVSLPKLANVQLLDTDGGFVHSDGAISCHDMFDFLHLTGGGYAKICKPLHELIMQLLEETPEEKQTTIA
E coli Lon conf: E. coli Lon inhibition confirmation; inhibition, % at 7.94 µM; purified E. coli Lon, fluorescence polarization; shares compounds with E coli Lon inh; AID 602230; hit rate 31% among 1,400; in the data active means inhibition above about 16%;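 further: 0% = enzyme with probe and DMSO and 100% = no enzyme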
An asterisk follows results filed as active; i = inactive; . = no result shown; + = active, no number. Compounds with a hit are over-represented: about 3.1% of the library has one in this group of screens.

SMILES | pPAFAH inh | E coli Lon inh | PAFAH2 FP inh | PAFAH1B3 FP inh | Rin1-Abl PPI inh | PAFAH1B2 FP inh | E coli Lon conf
CCCCC1OC23CCCCC2C(C#N)(C(=N)O3)C1(C#N)C#N (configuration not stated) | 5 | 25* | 36* | 26* | -3 | 30* | 0
CCOC(=O)C1=C(C)NC2=C(C(=O)C(C(=O)OCC)C(c3ccco3)C2)C1c1ccccn1 (configuration not stated) | -3 | 44* | -4 | 1 | -7 | 8 | -1
COCCn1nnnc1CN(Cc1ccco1)Cc1cc2cc3c(cc2[nH]c1=O)OCO3 | -1 | 23* | -4 | 1 | -5 | 1 | 6
COc1ccc(C(=O)COC(=O)c2ccccc2C(=O)N(C)c2ccccc2)c(OC)c1 | 13 | 40* | 1 | 3 | 1 | 2 | 8
CC[C@]12c3[nH]c4cc(-c5ccco5)ccc4c3CCN1C(=O)[C@@H](CC(=O)NCC13CC4CC(CC(C4)C1)C3)C[C@@H]2C(=O)N1CCN(C(=O)c2ccco2)CC1 | 13 | -7 | -3 | 6 | -1 | 3 | .
Fc1ccccc1CNc1nc(NCC2CC2)nc2ccsc12 | . | 12* | . | . | 1 | . | -6
COc1cccc(CN2CCN(S(=O)(=O)c3ccc(NC(C)=O)cc3)CC2)c1OC | 2 | 1 | -1 | 7 | 5 | 0 | .
CCOCCCNC(=O)C(NC(=O)c1ccccc1O)c1ccc(Cl)cc1 (configuration not stated) | 2 | 18* | 9 | 7 | -2 | 7 | -19
Cc1ccc(S(=O)(=O)N2CCCCC2)cc1NC(=O)COC(=O)Cc1c(F)cccc1Cl | 6 | 10 | 3 | 2 | 2 | 1 | .
O=C(Nc1nc2c(Br)cccc2s1)C1CC1 | 1 | 23* | 9 | -7 | -2 | 4 | 81*
CCN(C(=O)COC(=O)c1cc(-c2cccc3ccccc23)nc2ccccc12)C1CCS(=O)(=O)C1 (configuration not stated) | 11 | 40* | -2 | 5 | -31 | 0 | 18*
CC(=O)Nc1ccc(S(=O)(=O)Nc2nc3ccccc3nc2Sc2nncn2C)cc1 | 7 | 19* | 18 | 15 | 1 | 0 | 14
N#Cc1cccc(NC(=O)COC(=O)c2ccc[n+]([O-])c2)c1 | 2 | -1 | 14 | 1 | 0 | -4 | .
O=C(O)COc1ccccc1/C=N/NC(=O)CSc1nnc(SCc2cccc3ccccc23)s1 | 13 | -7 | -2 | -5 | -3 | 7 | .
CC(C)NC(=O)/C(C#N)=C/c1ccc(N(C)C)o1 | 2 | i | 7 | 7 | -24 | 5 | .
CCC(Cc1ccccc1)OC(=O)c1ccccc1C(=O)O (configuration not stated) | . | 4 | 7 | 12 | 0 | 12 | .
CCCn1c2ccccc2c2nnc(SCC(=O)Nc3cc(C)on3)nc21 | 0 | -5 | 0 | -2 | -3 | 0 | .
COC(=O)C1=C(C)NC(=S)N(C(C)=O)C1c1ccccc1 (configuration not stated) | -6 | 17* | 7 | 2 | 3 | 3 | 21*
S=c1[nH]nc(-c2ccccn2)n1/N=C/c1ccc(Cl)cc1 | 0 | 18* | 6 | 7 | -1 | 5 | -2
CCOCCn1cnc2sc(C(=O)NCC(=O)OCC)c(C)c2c1=O | 1 | 15* | -1 | 4 | 0 | 0 | -4
CCOc1ccc(NS(=O)(=O)c2csc(C(N)=O)c2)cc1 | 12 | 7 | 12 | 9 | -2 | 4 | .
c1coc(-c2cnc3ccccc3n2)c1 | . | 35* | . | . | -6 | . | 6
CC[C@@]1(C(=O)OC)N[C@H](CN(C)S(=O)(=O)c2ccc(OC(F)(F)F)cc2)[C@@H]2C(=O)N(C)C(=O)[C@@H]21 | -1 | -4 | -10 | 8 | -1 | 8 | .
CCOC(=O)CSc1nnc(-c2cc(OC)c(OC)c(OC)c2)o1 | 1 | -1 | -2 | 0 | 2 | 5 | .
COc1ccc(C(NC(=O)C2CCN(Cc3ccc(Oc4ccccc4)cc3)CC2)c2ccccc2C)cn1 (configuration not stated) | . | 15* | . | . | -4 | . | -7
